ERb coact inh: blocks coactivator binding to human estrogen receptor beta; TR-FRET ER-beta LBD / SRC1-Cy5 peptide binding; receptor agonist-loaded with 1 µM estradiol; inhibition, % at 25.6 µM; 86,000 tested, 1.3% active; AID 633;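 active = compounds whose percent inhibition of the receptor-coactivator binding signal exceeds about 50% in the single-dose screen, limit read from the data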;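 note: 0% = receptor plus peptide wells without compound and 100% = peptide-only wells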
ERa coact inh: blocks coactivator binding to human estrogen receptor alpha. AID 629. 86,000 tested, 1.7% active. inhibition, % at 25.6 µM. TR-FRET ER-alpha LBD / SRC-1 peptide, estradiol-bound; in the data active = inhibition above about 50%;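 note: 0% = receptor plus peptide control and 100% = peptide only without receptor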
ERa coact pot: enhances coactivator binding to human estrogen receptor alpha | AID 639 | P03372 | TR-FRET ERalpha-LBD/SRC-Cy5 coactivator binding, 2 h; 100 = basal binding, no effect | 86,000 tested, 1.3% active | coactivator binding (% of control), % at 25.6 µM; in the data active = activity above about 200%;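 note: binding measured in presence of low estradiol as agonist stimulus; 0% = peptide alone without receptor and 100% = receptor with peptide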
Smad3 inh: Smad3 (human) transcription factor binding inhibition. P84022. TR-FRET Smad3/Dy647-FoxH1 peptide binding, europium anti-His. inhibition, % at 25 µM. 88,000 tested, 0.29% active. AID 630;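 active = compounds that reduce the energy-transfer binding signal between the protein and its labelled peptide by more than half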;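 note: 0% = Smad3 plus labelled peptide maximal FRET and 100% = peptide-only background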
Target sequence (P84022 whole entry, looked up): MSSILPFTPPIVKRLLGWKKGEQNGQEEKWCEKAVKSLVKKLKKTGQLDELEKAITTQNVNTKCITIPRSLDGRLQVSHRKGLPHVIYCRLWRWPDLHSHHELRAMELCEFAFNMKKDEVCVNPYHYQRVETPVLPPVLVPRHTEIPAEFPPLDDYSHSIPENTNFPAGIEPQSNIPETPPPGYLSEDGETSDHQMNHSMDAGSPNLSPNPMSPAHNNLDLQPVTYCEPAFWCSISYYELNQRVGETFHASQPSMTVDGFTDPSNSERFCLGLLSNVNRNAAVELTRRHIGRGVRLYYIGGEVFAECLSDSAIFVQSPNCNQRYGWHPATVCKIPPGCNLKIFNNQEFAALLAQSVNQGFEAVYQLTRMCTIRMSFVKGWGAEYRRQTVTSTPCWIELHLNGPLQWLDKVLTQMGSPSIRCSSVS
FAK inh: inhibitors of human focal adhesion kinase. Q05397. biochemical FAK kinase activity assay. inhibition, %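 (tested at 7 µM)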. 97,000 tested, 0.84% active; in the data active = inhibition above about 19%;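 note: 0% = DMSO and 100% = reference compound high control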
The depositor's hits bear a star; x = no result shown; [ ] = another dose, or the depositor's remark. Most compounds without a hit are left out; they make up all but 3.3% or so of the library.

SMILES | ERb coact inh | ERa coact inh | ERa coact pot | Smad3 inh | FAK inh
CCc1nnc2sc(-c3ccc(NC(=O)CSc4ccc(Cl)cc4)cc3)nn12 | -2 | 31 | 225*[fluorescence artefact?] | -136 | 1
Cc1csc(NC(=O)C(Cc2ccccc2)n2cccc2)n1 (stereo not given) | -9 | -8 | 82 | 10 | 0
O=C(C[C@@H]1C=Cc2ccccc2N1C(=O)c1ccccc1)c1ccccc1 | x | x | x | -2 | x
Nc1cc(N)cc(-c2nc3ccccc3o2)c1 | -1 | -6 | 120 | 2 | x
COc1ccc(C(=O)Nc2nc3c(s2)Cc2cc(OC)ccc2-3)cc1 | 55* | 95*[fluorescence artefact?] | 7 | 11 | -1
O=C(O)C1C2CCC(O2)C1C(=O)Nc1cccc(F)c1 (stereo not given) | x | x | x | x | -1
CCn1c(=NC(=O)c2ccc(N3C(=O)CCC3=O)cc2)sc2c(OC)ccc(OC)c21 | 22 | 33 | 403* | -124 | 6
Cc1ccc(-n2c(SCC(=O)N3CCCC3)nc3c(c2=O)SCC3)cc1 | -8 | 3 | 107 | 8 | x
Cc1ccc2nc(-c3cccc(N)c3)oc2c1 | -1 | 0 | 88 | 9 | 2
O=C(O)CCCSc1ccccc1 | x | x | x | -4 | x
N#Cc1c(N)nc(SCC(=O)C23CC4CC(CC(C4)C2)C3)c(C#N)c1-c1ccc(Cl)cc1 | 32 | 34 | 479*[fluorescence artefact?] | 17 | -8
O=C1c2cccc(O)c2C(=O)c2c(O[C@@H]3O[C@H](CO)[C@@H](O)[C@H](O)[C@H]3O)cccc21 | x | x | x | 70* | x
C=CCn1c(SCC(=O)c2cccs2)nc2sc(C)c(C)c2c1=O | 24 | 62*[fluorescence artefact?] | 163 | -1 | 0
CCOC(=O)c1ccc(NS(=O)(=O)c2ccc(SC)cc2)cc1 | -2 | 19 | 50 | 5 | -3
c1ccc(-n2nnnc2-n2cnc3ccccc32)cc1 | -4 | -9 | 113 | 0 | 0
[O-][N+]1(CC[N+]2([O-])CCCCC2)CCCCC1 | x | x | x | -8 | x
O=C(O)c1ccc(Nc2ccnc3cc(Cl)ccc23)cc1O | x | x | x | 14 | x
Cc1ccc(OCc2cc(C(=O)Nc3ccccc3)oc2C)cc1 | -17 | 1 | 89 | 11 | 2
O=C(O)c1ccncc1.O=C(O)c1ccncc1.[NH2-].[NH2-].[Pt] | x | x | x | 11 | x
CCn1c(SCC(=O)Nc2ccc(C(=O)OC)cc2)nnc1-c1cccs1 | 10 | -2 | 304*[fluorescence artefact?] | -57 | 2
CCOC(=O)c1sc(NC(=O)CSc2nc(C)cc(C)c2C#N)c(C#N)c1C | 21 | 36 | 267* | -6 | 2
CC(C)CNc1nc(N)[nH]c(=O)c1NC=O | x | x | x | -2 | x
CCOC(=O)Cn1c(C(F)(F)F)nc2nc(Cl)c(Cl)nc21 | x | x | x | 56* | x
O=C(COc1ccccc1)Nc1nc(-c2ccc(S(=O)(=O)N3CCOCC3)cc2)cs1 | 21 | 19 | 328*[fluorescence artefact?] | 12 | -1
Cc1nc(C)c2c(=O)cc(-c3ccccc3)[nH]c2n1 | -23 | -21 | 117 | -4 | 1
SMILES | ERb coact inh | ERa coact inh | ERa coact pot | Smad3 inh | FAK inh
CC(=C1C(=O)c2ccccc2C1=O)N1CCN(Cc2ccccc2)CC1 | -2 | 0 | 714*[fluorescence artefact?] | 0 | 0
CC(C)NC(=O)COC(=O)c1ccccc1Oc1ccccc1 | x | x | x | x | -1
CCOc1cccc(SCc2noc(C(=O)NCC3CCCO3)c2C(=O)O)c1 (stereo not given) | x | x | x | x | 10
O=C(O)[C@@H](c1ccccc1)N1Cc2ccccc2C1=O | 17 | -18 | 597*[fluorescence artefact?] | 5 | -2
CC1CCN(S(=O)(=O)c2ccc(NC(=O)Cn3nnc(-c4ccccc4)n3)cc2)CC1 | 76*[fluorescence artefact?] | 94*[fluorescence artefact?] | 126 | -3 | 9
COc1ccc(C2CC(=O)Nc3ccccc3S2(=O)=O)cc1OC (stereo not given) | 50* | 32 | 55 | 2 | x
Cc1cc(C)c(C(=O)CC2(O)C(=O)Nc3ccccc32)cc1C (stereo not given) | 12 | 14 | 97 | -2 | 0
CC1(C)[C@@H]2CC[C@@]1(CS(=O)(=O)Nc1ccccc1)C(=O)C2 | x | x | x | -15 | x
Cc1ccc(NC(=O)c2nnn(-c3cc(C)cc(C)c3)c2N)cc1 | -7 | 22 | 119 | 5 | 0
Cc1oc(C(=O)Nc2ccc(O)cc2)cc1COc1ccccc1 | 52*[fluorescence artefact?] | 7 | 98 | -12 | -2
CSc1nnc(-c2ccco2)c(-c2ccco2)n1 | 91*[fluorescence artefact?] | 90*[fluorescence artefact?] | 7 | 28 | 8
COc1ccc(CNC(=O)c2cc3c(=O)n4ccccc4nc3n(Cc3cccnc3)c2=N)cc1 | 42 | 78*[fluorescence artefact?] | 53 | 2 | 5
Cc1oc(-c2ccc(F)cc2)cc1-c1nn2c(-c3ccco3)nnc2s1 | 51*[fluorescence artefact?] | 82*[fluorescence artefact?] | 83 | -3 | 7
CCn1cc(-c2cc(C(F)(F)F)n3nc(C(=O)O)cc3n2)c(C)n1 | 75*[fluorescence artefact?] | 64*[fluorescence artefact?] | 23 | 15 | -7
Cc1oc(-c2ccc(F)cc2)cc1-c1nn2c(-c3ccoc3C)nnc2s1 | 63* | 79*[fluorescence artefact?] | 67 | 0 | x
CC(C)NC(=O)CSc1nc(-c2cccs2)cc(-c2ccccc2)c1C#N | 7 | 11 | 255* | -36 | -25
c1ccc2c(CC3NCCN3)cccc2c1 | x | x | x | -4 | x
CCn1c(SCC(=O)NCC(=O)Nc2ccc(F)cc2)nnc1-c1cccs1 | 1 | -9 | 103 | -3 | -3
CC1CCN(CC[S-])CC1.O.O.[Cl][Pt] | x | x | x | 6 | x
CC(C)[C@H](N=Cc1ccccc1O)C(=O)O | x | x | x | -4 | x
COCCCn1c(=N)c(C(=O)NCc2ccc3c(c2)OCO3)cc2c(=O)n3cccc(C)c3nc21 | 24 | 19 | 91 | -1 | x
O=C(O)C(Cc1ccccc1-c1ccccc1)C(=O)O | x | x | x | -3 | x
OC(CN1CCN(c2ccccc2)CC1)Cn1c2ccccc2c2ccccc21 (stereo not given) | 0 | -1 | 270*[fluorescence artefact?] | 13 | 0
CCC(C)C(NC(=O)c1ccccc1NC(=O)c1ccco1)C(=O)NC1CCCCC1 (stereo not given) | 21 | 56*[fluorescence artefact?] | 87 | 4 | x
CC1CCN(S(=O)(=O)c2ccc(NC(=O)Cc3cccs3)cc2)CC1 | 62* | 74* | 57 | -4 | 8
SMILES | ERb coact inh | ERa coact inh | ERa coact pot | Smad3 inh | FAK inh
C=CCOC(=O)c1sc(N2C(=O)c3oc4ccccc4c(=O)c3C2c2ccco2)nc1C (stereo not given) | 61* | 54* | 38 | 2 | x
CCCCOC(=O)CSc1nnc(-c2cc(OC)c(OC)c(OC)c2)o1 | 2 | -4 | 100 | 2 | -1
Nc1c(OCC(=O)O)ccc2cc(S(=O)(=O)O)ccc12 | x | x | x | 28 | x
COc1ccc(NC(=O)C2CCN(c3cc(-c4ccccc4)nc4ncnn34)CC2)cc1OC | -4 | 17 | 104 | 2 | 2
O=S(=O)(c1cccc(-c2csc(-c3ccccc3)n2)c1)N1CCOCC1 | 2 | -4 | 272* | 3 | 12
O=S(=O)(O)c1cc(N=[N+]([O-])c2cc(S(=O)(=O)O)c3ccccc3c2)cc2ccccc12 | x | x | x | 39 | x
CCc1ccccc1NC(=O)CSc1nnc(-c2ccco2)n1N | -1 | 4 | 120 | 5 | 2
O=C(COC(=O)c1cc(-c2cccs2)nc2ccccc12)NCc1ccco1 | 37 | 65*[fluorescence artefact?] | 108 | 6 | 5

From PubChem BioAssay
